High-throughput results deposited in PubChem BioAssay by several laboratories.
SSB-PriA inh: blocks PriA binding to SSB C-terminal tail | AlphaScreen SSBct-PriA binding, biotinylated peptide | inhibition, % at 33 µM | 0.6% of 430,000 active | AID 1272365; in the data active means inhibition mostly above about 37%, no sharp cut-off; inactive means mostly below about 20%;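 further: plate controls were negative control peptide for no effect and reference peptide for full effect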
CCHF vOTU inh: blocks the CCHF virus ovarian tumor domain protease | CCHFV vOTU protease, Pep-AMC fluorescence | inhibition, % at 11.5 µM | 0.55% of 370,000 active | AID 651958; in the data active means inhibition above about 30%; further: 0% = vehicle wells with enzyme and 100% = no enzyme wells
SARS 3CLpro inh: SARS-CoV 3CLpro protease inhibition; P0C6X7; recombinant SARS-CoV 3CLpro, quenched FRET peptide cleavage; inhibition, % at 6 µM; 0.14% of 290,000 active; AID 1706; in the data active means inhibition above about 12%
DUSP3 inh: blocks human VHR1 dual specificity phosphatase; P51452; recombinant VHR phosphatase, pNPP absorbance; inhibition, % at 13.3 µM; 0.52% of 290,000 active; AID 1654; in the data active means inhibition above about 50%
Target sequence (P51452 whole entry, looked up): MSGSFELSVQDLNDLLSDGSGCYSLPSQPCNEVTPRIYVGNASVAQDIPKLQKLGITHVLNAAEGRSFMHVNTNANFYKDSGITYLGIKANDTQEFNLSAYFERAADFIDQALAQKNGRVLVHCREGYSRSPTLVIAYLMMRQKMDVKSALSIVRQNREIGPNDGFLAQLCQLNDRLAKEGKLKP
RecA intein inh: inhibitors of M. tuberculosis RecA intein splicing | P9WHJ3 | 0.75% of 290,000 active | cell-free RecA intein splicing, fluorescence | inhibition, % (no concentration beside the values); in the data active means inhibition above about 30%;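 further: 0% = vehicle wells and 100% = reference inhibitor control wells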
An asterisk follows results filed as active. Shown are actives, neighbours in structure and some others; about 1.7% of the full set was active somewhere.

What do the screens show for `CN(C)C(=O)c1ccc2c(c1[N+](=O)[O-])C(=O)c1ccccc1C2=O`?
SSB-PriA inh: -1; CCHF vOTU inh: 19; SARS 3CLpro inh: -1; DUSP3 inh: -2; RecA intein inh: 55*

What do the screens show for `O=C1NN(c2cccc(Br)c2)C(=O)/C1=C\c1ccc(N2CCOCC2)cc1`?
SSB-PriA inh: -4; SARS 3CLpro inh: 1; DUSP3 inh: 53*; RecA intein inh: -2

How did O=C1c2c(O)cccc2C(C2OC(CO)[C@@H](O)[C@H](O)[C@H]2O)c2cc(CO)cc(O)c21 (stereo partly drawn) do in these assays?
SSB-PriA inh: 20; CCHF vOTU inh: 3

How did O=C(c1cc(=O)[nH]c2ccccc12)N1CCN(c2ccc([N+](=O)[O-])cc2)CC1 do in these assays?
SSB-PriA inh: -6; CCHF vOTU inh: 16; SARS 3CLpro inh: 10; DUSP3 inh: -26; RecA intein inh: -2

How did CCOc1ccc(NC(=O)Nc2ccc(Br)cn2)cc1 do in these assays?
SSB-PriA inh: 82*; CCHF vOTU inh: 6; SARS 3CLpro inh: 1; DUSP3 inh: 13

How did Cc1nn(CC(=O)Nc2ccccc2C(F)(F)F)c(=O)c2c1cnn2C(C)(C)C do in these assays?
SSB-PriA inh: -15

What do the screens show for `COc1ccc(OC)c(NC(=O)C2CC(=O)N(c3ccccc3)C2)c1` (stereo not drawn)?
SSB-PriA inh: -5; CCHF vOTU inh: 4; SARS 3CLpro inh: -4; DUSP3 inh: -2; RecA intein inh: -2

Results for COc1ccc(OC)c2c1cc(C(=O)N[C@@H](Cc1ccccc1)C(=O)O)n2C ?
SSB-PriA inh: -2; CCHF vOTU inh: 4; SARS 3CLpro inh: 1; DUSP3 inh: 33; RecA intein inh: 0

What do the screens show for `CCOC(=O)c1cccc(NC(=O)CSc2nc(N)cc(N)n2)c1`?
SSB-PriA inh: -8; CCHF vOTU inh: -2; SARS 3CLpro inh: 0; DUSP3 inh: 56*; RecA intein inh: 3

Results for CCOC(=O)CCC(=O)NCC#CCOc1ccccc1OC ?
SSB-PriA inh: -8

Results for COc1cccc(/C=N/NC(=O)CSc2cccc3cccnc23)c1 ?
SSB-PriA inh: active; CCHF vOTU inh: -8; SARS 3CLpro inh: 0; DUSP3 inh: 12; RecA intein inh: 4

What do the screens show for `Cc1cc(N(C)C)nc(NCCNC(=O)C(C)C)n1`?
SSB-PriA inh: -1

How did CCOc1ccc(C(=O)NN=Cc2cccc3cccnc23)cc1 do in these assays?
SSB-PriA inh: 89*

Results for COC(=O)c1sccc1NC(=O)Nc1cccc(C)c1 ?
SSB-PriA inh: -10; CCHF vOTU inh: -2; SARS 3CLpro inh: 3; DUSP3 inh: 50*; RecA intein inh: 5

What do the screens show for `Cc1ccc(SCC(=O)N2CCN(c3ccccn3)CC2)cc1`?
SSB-PriA inh: -1; CCHF vOTU inh: 2; SARS 3CLpro inh: 2; DUSP3 inh: 13; RecA intein inh: 3

How did CC1(C)OC(=O)CC1C(=O)Nc1nc(-c2ccccn2)cs1 (stereo not drawn) do in these assays?
SSB-PriA inh: 104*

How did CNC(=S)N(CCc1c(C)[nH]c2ccc(OC)cc12)Cc1ccco1 do in these assays?
SSB-PriA inh: 3; CCHF vOTU inh: 2; SARS 3CLpro inh: 1; DUSP3 inh: 57*; RecA intein inh: 1

Results for Cc1cc(=O)oc2cc(OCC(=O)NCCc3ccccc3)ccc12 ?
SSB-PriA inh: -4; CCHF vOTU inh: -9; SARS 3CLpro inh: -7; DUSP3 inh: 58*; RecA intein inh: 0

Results for O=C(CCc1ccc(Oc2cc([N+](=O)[O-])cc([N+](=O)[O-])c2)cc1)N1CCCCC1 ?
SSB-PriA inh: 45*; CCHF vOTU inh: 8; SARS 3CLpro inh: 4; DUSP3 inh: -4; RecA intein inh: 8

How did Cc1ccccc1NC(=O)CCS(=O)(=O)c1ccc(Br)cc1 do in these assays?
SSB-PriA inh: 0; CCHF vOTU inh: -12; SARS 3CLpro inh: 0; DUSP3 inh: -20; RecA intein inh: -3

How did Cc1ccc(Cn2nnc3c(=O)[nH]c(C4CCCN(S(=O)(=O)c5ccccc5F)C4)nc32)cc1 (stereo not drawn) do in these assays?
SSB-PriA inh: -2; CCHF vOTU inh: 10; SARS 3CLpro inh: 0; DUSP3 inh: -29; RecA intein inh: -8

How did Cn1c(=O)c2cc(C(=O)Nc3ccccc3F)sc2n(C)c1=O do in these assays?
SSB-PriA inh: 3

How did O=[N+]([O-])c1ccc(Nc2ccccn2)c([N+](=O)[O-])c1 do in these assays?
SSB-PriA inh: 11; CCHF vOTU inh: -4; SARS 3CLpro inh: -4; DUSP3 inh: -18; RecA intein inh: 1

What do the screens show for `COc1cccc(N2C(=O)NC(=O)/C(=C/c3ccc4c5c(cccc35)CC4)C2=O)c1`?
CCHF vOTU inh: -45; SARS 3CLpro inh: 3; DUSP3 inh: 51*; RecA intein inh: -4

How did CCCCn1c(SCc2ccc(F)cc2Cl)nc2c(-c3ccccc3)c[nH]c2c1=O do in these assays?
SSB-PriA inh: -10

How did CC(C)COC(=O)n1ccc(C(=O)N2CCCCC2)n1 do in these assays?
SSB-PriA inh: 1; CCHF vOTU inh: 14; SARS 3CLpro inh: 3; DUSP3 inh: 51*; RecA intein inh: -2

What do the screens show for `CCCOc1ccc(-c2nc(C#N)c(N3CCCC3)o2)cc1`?
SSB-PriA inh: 61

How did CCOC(=O)N1CCC(N(CCN(C)C)C(=S)Nc2ccc(OCC)cc2)CC1 do in these assays?
CCHF vOTU inh: -11; SARS 3CLpro inh: 0; DUSP3 inh: 54*; RecA intein inh: -1

How did Cc1ccnc(Nc2ccc(NCCNC(=O)c3cccc(F)c3)nn2)c1 do in these assays?
SSB-PriA inh: 20

What do the screens show for `C=CCOC(=O)C1=C(C)NC(=O)NC1c1ccc(Cl)cc1` (stereo not drawn)?
SSB-PriA inh: 102*; CCHF vOTU inh: 4; SARS 3CLpro inh: -4; DUSP3 inh: 12; RecA intein inh: 3

Results for Cc1ccc(-c2cc(C(=O)N3CCC(NC(=O)c4ccc5c(c4)OCO5)CC3)[nH]n2)c(C)c1 ?
SSB-PriA inh: -4

How did Cc1ccc2ncnc(Nc3ccccc3)c2c1 do in these assays?
SSB-PriA inh: 2; CCHF vOTU inh: 5; SARS 3CLpro inh: 5; DUSP3 inh: 19; RecA intein inh: -6

How did O=C(NC(=S)NNC(=O)c1cnccn1)c1ccc(F)cc1 do in these assays?
SSB-PriA inh: 42*; CCHF vOTU inh: -12; SARS 3CLpro inh: 3; DUSP3 inh: 18; RecA intein inh: 0

How did O=C(NC1(c2nc(C3CC3)no2)CCCCC1)c1ccncc1 do in these assays?
SSB-PriA inh: -5

What do the screens show for `O=C(NCc1cccs1)c1ccc(Oc2nccs2)cc1`?
SSB-PriA inh: 4

What do the screens show for `CN(Cc1c(C(=O)NN=Cc2cccc(O)c2)nnn1-c1nonc1N)c1ccccc1`?
SSB-PriA inh: 15

How did COc1ccc(-c2sc(Nc3ccccc3)n[n+]2-c2ccc(F)cc2)c(C)c1C do in these assays?
SSB-PriA inh: 42*; CCHF vOTU inh: 8; SARS 3CLpro inh: -3; DUSP3 inh: 32; RecA intein inh: 1

What do the screens show for `Cc1cc(S(=O)(=O)NC2CC(C)(C)NC(C)(C)C2)c(Cl)cc1Cl`?
SSB-PriA inh: -3; CCHF vOTU inh: -10; SARS 3CLpro inh: -8; DUSP3 inh: 60*; RecA intein inh: 1

What do the screens show for `O=C(NCC1CCN(c2nc3ccccc3o2)CC1)c1ccccc1C(F)(F)F`?
SSB-PriA inh: -15

Results for O=[N+]([O-])c1ccc(N2CCCNCC2)c2ncccc12 ?
SSB-PriA inh: 0; CCHF vOTU inh: -7; SARS 3CLpro inh: -2; DUSP3 inh: 33; RecA intein inh: 8

Results for CC(C)(C)OC(=O)NCc1ccc(NC(=O)c2nc[nH]c2C(=O)N[C@@H](Cc2ccccc2)C(=O)OCc2ccccc2)cc1 ?
SSB-PriA inh: -7; CCHF vOTU inh: 16; DUSP3 inh: -5; RecA intein inh: 2

How did NC(=O)CN1C(=O)C(O)(CC(=O)c2ccccc2O)c2ccccc21 (stereo not drawn) do in these assays?
SSB-PriA inh: -5; CCHF vOTU inh: -2; SARS 3CLpro inh: 16*; DUSP3 inh: 12; RecA intein inh: 5
